According to publication PMC4336329 (PLoS ONE, 2015):
The whole screen tested about 310,000 compounds, of which about 14,000 (4.5%) showed an effect of 50% or more. The effect is printed as a negative number. For the sample, strong results were picked, then their nearest neighbours and some compounds at random.

Biological target: human ether-à-go-go-related gene (hERG) potassium channel (human, UniProt Q12809)
Assay: primary screen, population patch clamp on CHO cells stably expressing hERG; higher = less effect of the substance
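Also: peak tail current of the secondary pulse compared with the same well before compound.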

Chain of human ether-à-go-go-related gene (hERG) potassium channel (Q12809 whole entry, looked up): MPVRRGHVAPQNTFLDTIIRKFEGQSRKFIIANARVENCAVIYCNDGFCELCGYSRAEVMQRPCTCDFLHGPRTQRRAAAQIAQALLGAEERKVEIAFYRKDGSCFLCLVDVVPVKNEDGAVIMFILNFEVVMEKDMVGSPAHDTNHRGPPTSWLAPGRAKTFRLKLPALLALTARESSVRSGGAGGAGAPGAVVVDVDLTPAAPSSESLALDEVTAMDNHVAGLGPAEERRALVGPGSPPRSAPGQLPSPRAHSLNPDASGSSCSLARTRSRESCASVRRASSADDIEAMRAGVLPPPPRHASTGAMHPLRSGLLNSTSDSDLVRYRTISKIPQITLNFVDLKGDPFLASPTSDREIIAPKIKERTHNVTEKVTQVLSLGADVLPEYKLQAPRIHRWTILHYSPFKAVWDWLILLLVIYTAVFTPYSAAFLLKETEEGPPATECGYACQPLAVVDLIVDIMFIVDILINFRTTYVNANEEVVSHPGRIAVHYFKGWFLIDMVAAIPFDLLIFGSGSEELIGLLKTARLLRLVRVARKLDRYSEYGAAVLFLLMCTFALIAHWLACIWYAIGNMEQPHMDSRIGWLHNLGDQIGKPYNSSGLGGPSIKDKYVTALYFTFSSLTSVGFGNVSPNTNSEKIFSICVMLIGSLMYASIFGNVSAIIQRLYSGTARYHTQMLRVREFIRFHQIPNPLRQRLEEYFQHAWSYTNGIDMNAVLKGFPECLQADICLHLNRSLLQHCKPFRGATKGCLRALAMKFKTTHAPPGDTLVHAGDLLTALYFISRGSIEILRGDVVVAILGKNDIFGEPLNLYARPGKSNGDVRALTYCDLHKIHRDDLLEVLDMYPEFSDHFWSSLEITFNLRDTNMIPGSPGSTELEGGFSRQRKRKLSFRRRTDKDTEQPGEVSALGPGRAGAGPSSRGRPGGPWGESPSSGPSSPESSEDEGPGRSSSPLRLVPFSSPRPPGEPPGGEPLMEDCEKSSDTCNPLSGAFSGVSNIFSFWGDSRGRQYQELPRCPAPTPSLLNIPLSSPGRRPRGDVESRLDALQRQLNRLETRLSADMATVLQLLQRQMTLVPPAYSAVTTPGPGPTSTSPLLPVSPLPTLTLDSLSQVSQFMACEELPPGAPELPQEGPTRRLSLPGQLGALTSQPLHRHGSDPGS

Structure (SMILES) | hERG current change (%, negative = inhibition) at 10uM
COc1ccc(C(=O)COC(=O)Cc2c[nH]c3ccccc23)c(OC)c1 | 4.87%
C=CC1CN2CCC1CC2[C@@H](OC(=O)c1ccc(OC)cc1)c1ccnc2ccccc12 (stereo partly shown) | -37.3%
CCOc1cc(C(=S)N2CCOCC2)ccc1OC(=O)c1cccc(C)c1 | -42%
CC(=O)c1ccc(-c2nc3ccccc3n2C)o1 | 12.7%
CCOC(=O)C1(CC2CCCCO2)CCN(Cc2nccn2-c2cccc(C)c2)CC1 (stereo not shown) | 13.2%
CCn1c(N2CCN(S(=O)(=O)c3ccccc3C(F)(F)F)CC2)nc2ccccc21.Cl | -39.6%
COC(=O)c1ccc(CNC(=O)COC(=O)Cc2ccsc2)cc1 | -6.64%
Cc1cccc(OCC(=O)N2CCN(C(=O)CCC3CCCC3)CC2)c1 | -37.3%
CCN(CC(=O)NCc1ccc(Cl)cc1)C(=O)CSc1ccc(F)cc1 | -71.1%
CCO[C@@H]1OC(C(=O)N2CCN(C)CC2)=C[C@H](c2ccc(C(F)(F)F)cc2)[C@H]1CCCO | -1.51%
C=CCN(c1ccccc1)S(=O)(=O)c1cccc(C(=O)NCC(c2cccs2)N2CCOCC2)c1 (stereo not shown) | -18.7%
O=C(Nc1ccccc1)/C(=C\c1ccc(F)cc1)NC(=O)c1ccco1 | 3.87%
CC1CCN(CCNC(=O)c2ccc3c(=O)n(Cc4ccc(Cl)cc4)c(=S)[nH]c3c2)CC1 | -15.8%
Cc1cc(C)nc(/N=C(\N)Nc2ccc(OCc3ccccc3)cc2)n1 | -78.2%
Cn1c(=O)oc2cc(S(=O)(=O)N3CCC(C(=O)NCc4ccccc4)CC3)ccc21 | -6.54%
O=C1CC(N2CCN(C/C=C/c3ccccc3)CC2)C(=O)N1Cc1ccc(N2CCCC2=O)cc1 (stereo not shown) | -46.7%
Cc1c(C)n(-c2ccccc2)c2ncnc(NCCN(C)C)c12 | -4.04%
CC(C)CNC(=O)c1cccc(NC(=O)COc2ccc([N+](=O)[O-])cc2)c1 | -57.4%
Cc1ccsc1C(=O)N1CCC(CO)(Cc2ccccc2)CC1 | 17.6%
O=c1c2ccccc2nnn1CSc1nnc(-c2cccs2)n1Cc1ccccc1 | -62.6%
CN1CCN(C(=O)c2c(O)c3cccc4c3n(c2=O)CCC4)CC1.Cl | 6.48%
COc1ccccc1C(=O)Nc1ccnn1C1CCN(C/C=C/c2ccc(F)cc2)CC1 | -76.6%

Structure (SMILES) | hERG current change (%, negative = inhibition) at 10uM
CCc1sc(C(=O)N2CCN(c3ccc(F)cc3)CC2)cc1C | -16.3%
COc1ccc(NS(=O)(=O)c2cc3c4c(c2)C(C)C(=O)N4CCC3)cc1 (stereo not shown) | 10.3%
Cn1c(COc2ccc(C(=O)O)cc2)nc2ccccc21 | 14.7%
O=C(NCc1ccccc1Cl)C1CCN(c2cnccn2)CC1 | -4.12%
CCCc1cc(CNC(=O)C2CCC(=O)N(CCc3cccc(F)c3)C2)on1 (stereo not shown) | -49.6%
COc1cccc(C(=O)C2CCCN(Cc3ccc4nonc4c3)C2)c1 (stereo not shown) | -48.5%
COc1ccc(CCNC(=O)c2cc([N+](=O)[O-])ccc2N2CCOCC2)cc1 | -33%
COc1cc(NS(=O)(=O)c2ccc(NC(=S)NC(=O)c3ccc(F)cc3)cc2)nc(OC)n1 | 3.73%
CN(C)C(=O)c1cn(-c2ccccc2)nc1-c1cc2ccccc2o1 | -10.3%
CCCCc1cc(=O)oc2cc(C)cc(OCC(=O)NCc3cccnc3)c12 | -54.1%
Cc1ccccc1NC(=O)NC1CCCCCCC1 | 8.64%
Nc1c(-c2ccccc2)c(CSc2nc3ccccc3[nH]2)nn1-c1cccc(Cl)c1 | -3.15%
COc1ccc(-c2nnc(SCC(=O)NCC3CCCO3)n2C)cc1 (stereo not shown) | 9.8%
O=C(c1ccco1)N1CCN(C(=O)C2CC(=O)N(c3ccccc3)C2)CC1 (stereo not shown) | -41.3%
NC(=O)C1CCN(C(=O)CN(c2ccc3c(c2)OCCO3)S(=O)(=O)c2ccccc2)CC1 | -18%
O=c1c2ccccc2[nH]c(=S)n1-c1ccc2c(c1)OCO2 | 13.1%
COC(=O)c1ccc(COC(=O)Cc2n[nH]c(=O)c3ccccc23)cc1 | -1.24%
Cc1oc(-c2ccc(Cl)cc2)nc1CN1CCCN(C(=O)c2ccco2)CC1 | -72.4%
CN1CCN(CC(=O)Nc2ccc(Cl)cc2C(=O)c2ccccc2)CC1 | -77.2%
CC1=CN2C(=NC(=O)CC2(C)C(=O)N(CC(=O)NC2CCCC2)Cc2ccccc2)C=C1 (stereo not shown) | 9.32%
O=C(Cc1ccc([N+](=O)[O-])cc1)N1CCN=C1SCc1ccccc1 | -7.33%
